# The sample as a whole holds a higher share of hits than the screen did.
# Shiga inhibitor = A qHTS for Small Molecule Inhibitors of Shiga Toxin; AID 2315, 2010; inhibition, % at 38.7 µM; hit rate 9.2% among 290,000; Vero cells, Shiga toxin protein synthesis inhibition reporter; in the data active = inhibition mostly above about 28%, no sharp cut-off; inactive = mostly below about 43%
# Tb PYK inh = qHTS of Trypanosoma Brucei Inhibitors; Potency, µM (titrated, usually from 76.8 µM), most hits filed as inhibitors; hit rate 0.12% among 410,000; pyruvate kinase (Trypanosoma brucei), Q57TT1; TbPYK enzyme, Kinase-Glo Plus ATP luminescence, 45 min; also: nearly all actives have a fitted effect of over 50% in size
#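 Enzyme and substrate buffer are dispensed first and compound is pin-transferred. ADP at 130 uM final then starts the reaction, which runs 45 min at room temperature. Detection reagent is added for 10 min before luminescence is imaged.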
# Giardia FBPA inh = qHTS Assay for Inhibitors of Fructose-1,6-bisphosphate Aldolase from Giardia Lamblia | purified Giardia FBPA | AID 2451, 2010 | hit rate 0.71% among 290,000 | A8B2U2 | Potency, µM (titrated, usually from 59.6 µM), actives largely listed as inhibitors; also: nearly all actives have a fitted effect of over 55% in size
#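 Giardia FBPA (40 nM reagent) was preincubated 10 min at RT with compound (up to 57.5 uM final), then substrate plus GAPDH/TPI/NAD/arsenate coupling system with diaphorase/resazurin was added; resorufin fluorescence (525/598 nm) was read after 20 min.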
# LmPK inh = qHTS Assay for Inhibitors of Leishmania Mexicana Pyruvate Kinase (LmPK); Q27686; purified LmPK, Kinase-Glo ATP luminescence, 1 h; Potency, µM (top dose mostly 57.5 µM), most hits filed as inhibitors; hit rate 0.37% among 290,000; AID 1721, 2009
# Target sequence (Q27686 whole entry, looked up): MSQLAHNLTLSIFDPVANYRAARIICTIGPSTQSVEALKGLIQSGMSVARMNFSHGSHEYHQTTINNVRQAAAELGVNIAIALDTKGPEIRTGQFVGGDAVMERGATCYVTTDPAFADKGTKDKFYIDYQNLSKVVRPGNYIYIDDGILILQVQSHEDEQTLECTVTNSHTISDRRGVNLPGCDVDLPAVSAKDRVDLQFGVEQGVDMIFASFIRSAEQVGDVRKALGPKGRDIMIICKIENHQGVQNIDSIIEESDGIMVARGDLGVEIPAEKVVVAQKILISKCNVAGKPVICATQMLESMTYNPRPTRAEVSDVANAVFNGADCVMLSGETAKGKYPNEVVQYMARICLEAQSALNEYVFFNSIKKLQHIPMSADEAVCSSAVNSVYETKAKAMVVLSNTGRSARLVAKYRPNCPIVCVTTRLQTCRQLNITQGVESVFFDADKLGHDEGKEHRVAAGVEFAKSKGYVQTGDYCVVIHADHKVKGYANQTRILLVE
#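 Purified LmPK (0.1 nM) with 0.5 mM PEP and 0.1 mM ADP in imidazole buffer pH 7.2 with MgCl2/KCl, 1 h at room temperature. ATP formed was read by luciferase luminescence and normalized to no-enzyme and uninhibited controls.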
# RE007 growth inh = qHTS Assay for Inhibitors of the HIV-1 protein Vpr; S. pombe RE007 Vpr strain, BacTiter-Glo ATP luminescence, 24 h; Potency, µM (titrated, usually from 92.2 µM), usual class: inhibitors; hit rate 0.21% among 360,000; AID 651644, 2012; active = well fitted falling curve with a large enough effect; inconclusive = small, poorly fitted or top-dose-only effect; inactive = no such curve, though single readings can be large or run the other way; also: nearly all actives have a fitted effect of over 50% in size
#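 Fission yeast strain RE007, carrying one chromosomally integrated HIV-1 vpr copy, was seeded at OD 0.01 in PMG+AL medium with 23 nL pinned compound. After 24 h at 30 °C and 99% humidity, viability was read by BacTiter-Glo luminescence.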
# CHX counter = Cycloheximide Counterscreen for Small Molecule Inhibitors of Shiga Toxin; cell reporter, cycloheximide protein synthesis inhibition counterscreen; hit rate 12% among 300,000; max response, %; in the data active = max response mostly above about 13%, no sharp cut-off; inactive = mostly below about 14%; also: read at 38.3 µM for the half of the compounds with a filed dose
# Hits are given with their value; . = inactive; ? = inconclusive; / = no result shown; + = active, no number; ! = not confirmed by another sample; [ ] = remark or other dose. Unless noted, calls follow the shape of the dose curve; as a rule, active = well fitted curve in the direction sought with a large enough effect; inconclusive = small, poorly fitted or top-dose-only effect, or another doubt; inactive = no such curve, though single readings can be large; an effect the other way counts as inactive or inconclusive.
SMILES,Shiga inhibitor,Tb PYK inh,Giardia FBPA inh,LmPK inh,RE007 growth inh,CHX counter
CCn1c(=O)c2cc(C(=O)N3CCN(c4cccc(Cl)c4)CC3)sc2c2ccccc21,/,.,/,/,/,/
COc1ccc(NC(=O)CN2c3cccc4cccc(c34)S2(=O)=O)c(OC)c1,.,.,.,.,.,14
COc1cnc(-c2ccccn2)nc1Oc1ccc(Cl)cc1,.,.,?,.,.,.
O=C(N/N=C1/CC2C=CCC12)c1ccc(Br)o1 (centres undefined),75,.,.,.,.,74
CS(=O)(=O)N1CCN(c2ccc(NC(=O)c3ccccc3)cc2)CC1,82,.,.,.,.,37
Cc1cccc(NC(=O)Nc2ccc([N+](=O)[O-])cc2)n1,.,.,.,.,.,.
Cc1cnc(CNc2ncncc2-c2c(C)noc2C)cn1,/,/,.,/,/,/
COc1cc(OC)cc(C(=O)Nc2ccc(Cn3ccnc3)cc2)c1,.,.,.,.,.,15
S=c1[nH]nc(CCc2ccccc2)n1-c1ccc(Cl)cc1,.,?,.,?,.,.
COc1cccc(N2CCN(c3ncnc4c3cnn4-c3ccc(C)cc3C)CC2)c1,.,.,.,.,.,17.1
COC(=O)c1ccc2nc(NC(=O)C3CCCCC3)sc2c1,.,.,.,.,.,24
O=c1c2ccccc2nnn1-c1ccccc1,/,.,/,/,.,/
O=C(CCSc1ccccc1)NC1CCCCCC1,98,.,.,.,.,33
Cc1c(C(=O)Nc2cnccn2)oc2ccccc12,61.0,.,.,.,.,27.7
Cc1c(C(=O)NCCc2ccc(S(N)(=O)=O)cc2)cccc1[N+](=O)[O-],.,.,.,.,.,.
COc1ccc(CCC(=O)Nc2nc3ccccc3[nH]2)cc1OC,.,.,.,.,.,.
O=C(O)[C@H](CC(=O)N1C[C@H]2CCCC[C@H]2C1)Cc1ccccc1,/,.,/,/,/,/
COc1c(OC(C)=O)ccc(/C=C/c2ccc3ccccc3n2)c1[N+](=O)[O-],99,.,.,.,.,29
COc1cc(NC(=O)c2cccc(C)c2)ccc1NC(=O)c1cc2ccccc2o1,.,.,.,.,/,13
N=c1c2c(ncn1Cc1ccco1)Oc1ccc3ccccc3c1C2c1ccccc1 (centres undefined),+,.,.,.,.,20
COc1cc(NC(=O)CC(C)n2nc(C)cc2C)cc(OC)c1 (centres undefined),/,.,/,/,/,/
CCOc1ccc2nc3sc(C(=O)N4CCOCC4)c(N)c3cc2c1,.,.,?,.,.,.
Cc1cc(C(=O)N/N=C/c2ccc(Cl)c([N+](=O)[O-])c2)c(C)n1-c1ccc(F)cc1,35,.,?,.,.,.
COc1ccc(OC)c(Cc2nnc(CCC(=O)N3CCCCC3)o2)c1,73,.,.,.,.,22
COc1ccc(-c2nc(-c3ccc(Br)o3)no2)cc1OC,35,.,.,.,.,19
SMILES,Shiga inhibitor,Tb PYK inh,Giardia FBPA inh,LmPK inh,RE007 growth inh,CHX counter
O=C(CN(c1ccc(Cl)c(C(F)(F)F)c1)S(=O)(=O)c1ccccc1)N1CCc2ccccc2C1,/,.,/,/,/,/
CSc1ccccc1NC(=O)c1cccnc1,.,.,.,.,.,15
CCOC(=O)Cn1nc(-c2ccc(C)cc2)ccc1=O,27.6,.,.,.,.,19.2
O=C1CCCCC/C1=N/Nc1ccc(OCc2ccccc2)cc1,.,.,.,.,.,12
CCN(CC)c1ccc(NC(=O)C2CCN(S(=O)(=O)c3ccc4c(c3)oc(=O)n4C)CC2)c(C)c1,/,.,/,/,/,/
CC(C)(C)C1CCC(C(=O)Nc2nccs2)CC1 (centres undefined),47,.,.,.,.,.
O=C(Nc1ccc(Br)cc1C(=O)c1ccccc1Cl)c1ccccc1F,/,.,/,/,/,/
C=CCn1c(=O)c(C(=O)Nc2ccccc2S(N)(=O)=O)c(O)c2ccccc21,73,.,.,.,.,31
Cc1ccc(CSc2nnc(-c3cccs3)n2C)cc1,.,.,.,.,.,.
COc1ccccc1N1CCN(/N=C/c2cc(OC)c(OC(C)=O)c(OC)c2)CC1,/,.,.,.,.,.
C=CCOC(=O)C(C(C)=O)C(NC(=O)OC)c1cccc(F)c1 (centres undefined),/,/,.[12.9 µM],/,/,/
Cc1ccc(C)c(OCC(=O)Nc2cccc(C(=O)O)c2)c1C,.,/,.,.,.[3.69 µM],41
O=C(COc1ccc(Cl)cc1Cl)NC(=O)NC1CCCC1,/,.,/,/,.,/
COc1cc(NC(=O)c2ccc3nsnc3c2)cc(OC)c1OC,.,.,.,.,.,.
CCOC(=O)c1sc(Nc2nc3ccc(OC)cc3s2)cc1C,74,.,.,.,.,41
C#CCn1cnc2c(cnn2-c2ccc(F)cc2)c1=O,/,.,/,/,/,/
COc1ccc(C(=O)Nc2ccc3c(c2)C(=O)N(C)C3=O)cc1OC,32,.,.,.,.,17
COc1ccc(C2NN=C(c3c[nH]c4ccccc34)C2O)cc1 (centres undefined),38,.,.,.,/,36
COc1ccc2cc3cc(C(=O)NCC4COc5ccccc5O4)oc3nc2c1 (centres undefined),.,.,.,.,.,39.5
COc1ccccc1C(=O)NNC(=O)c1ccc2ccccc2c1O,/,.,/,/,.,/
Cc1ccc(CCNc2ccc3ccccc3c2)cn1,/,.,/,/,?,/
CN1CCC(c2c[nH]c3ccc(O)cc23)CC1,/,.,1.99µM!,/,.,/
O=C(NC(=S)Nc1nc2c(s1)CCCC2)c1ccc(C(=O)c2ccccc2)cc1,.,.,.,.,/,.
O=C(Nc1ccc([N+](=O)[O-])cc1O)Nc1ccccc1Br,61,/,.,/,/,36
